High-throughput results deposited in PubChem BioAssay by National Center for Advancing Translational Sciences (NCATS).
VDR inhibitor: vitamin D3 receptor (human) inhibition. Potency, µM, usual class: inhibitors. VDR-SRC2-3 peptide fluorescence polarization, 2 h. actives 0.93% (n = 400,000). AID 504847
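After 23 nl compound addition and a short centrifugation, plates sat for 2 hours at ambient temperature; polarization of fluorescence then indicated loss of VDR binding to peptide SRC2-3.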
Tau ThT inhib: blocks human tau fibril formation measured by thioflavin T; recombinant tau K18 P301L, heparin-induced fibrillization, ThT fluorescence; Potency, µM (top dose mostly 57.4 µM), most hits filed as inhibitors; actives 2.1% (n = 270,000); P10636; further: nearly all actives have a fitted effect of over 55% in size
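Using a mix of unlabeled (15 uM) and Alexa 594-labeled (0.24 uM) tau K18 P301L, heparin-triggered fibrillization over 6 hr at 37 C was scored by ThT fluorescence.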
Tau FP inhib: blocks human tau fibril formation measured by polarization; K18 P301L tau heparin fibrillization, Alexa594 FP, 6 h; Potency, µM (doses to about 57.7 µM), most hits filed as inhibitors; actives 0.39% (n = 280,000); further: nearly all actives have a fitted effect of over 55% in size
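Human K18 P301L fragment (15 uM unlabeled plus 0.24 uM Alexa 594-labeled) in 100 mM sodium acetate pH 7 with compound, aggregation induced by 20 uM heparin for 6 hr at 37 C. ThT (30 uM) added for 1 hr, then Alexa 594 FP read.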
Tau fluor counter: counter-screen for tau fibril formation inhibitors; actives 0.93% (n = 280,000); tau K18 P301L (four-repeat tau fragment) Alexa594 fluorescence, heparin fibrillization; AID 1463; Potency, µM (titrated, usually from 57.7 µM); further: nearly all actives have a fitted effect of over 55% in size
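Human K18 P301L tau (15 uM unlabeled plus 0.24 uM Alexa 594-labeled, final) in 100 mM sodium acetate pH 7 was mixed with compound and 20 uM heparin and incubated 6 hr at 37 C.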
Sfp PPTase inh: Sfp phosphopantetheinyl transferase inhibition | Q9F4F7 | Biochemical Sfp PPTase activity, qHTS | Potency, µM, actives largely listed as inhibitors | actives 3.5% (n = 310,000) | AID 1490;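 further: the enzyme is Sfp with the accession as filed and its product quenches rhodamine fluorescence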
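Compounds were incubated with enzyme (final 15 nM) for 15 min at room temperature before substrate addition started the reaction. Fluorescence at 525 nm excitation, 598 nm emission was recorded immediately and after 30 minutes.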
PLK1 PBD inh: PLK1 (human) polo-box domain binding inhibition; AID 720504; Plk1 PBD binding of FITC phosphopeptide, fluorescence polarization; Potency, µM, actives largely listed as inhibitors; actives 2.8% (n = 360,000); P53350; further: series mostly up to about 57 µM; nearly all actives have a fitted effect of over 65% in size
Target sequence (P53350 whole entry, looked up, the tested form may be a part): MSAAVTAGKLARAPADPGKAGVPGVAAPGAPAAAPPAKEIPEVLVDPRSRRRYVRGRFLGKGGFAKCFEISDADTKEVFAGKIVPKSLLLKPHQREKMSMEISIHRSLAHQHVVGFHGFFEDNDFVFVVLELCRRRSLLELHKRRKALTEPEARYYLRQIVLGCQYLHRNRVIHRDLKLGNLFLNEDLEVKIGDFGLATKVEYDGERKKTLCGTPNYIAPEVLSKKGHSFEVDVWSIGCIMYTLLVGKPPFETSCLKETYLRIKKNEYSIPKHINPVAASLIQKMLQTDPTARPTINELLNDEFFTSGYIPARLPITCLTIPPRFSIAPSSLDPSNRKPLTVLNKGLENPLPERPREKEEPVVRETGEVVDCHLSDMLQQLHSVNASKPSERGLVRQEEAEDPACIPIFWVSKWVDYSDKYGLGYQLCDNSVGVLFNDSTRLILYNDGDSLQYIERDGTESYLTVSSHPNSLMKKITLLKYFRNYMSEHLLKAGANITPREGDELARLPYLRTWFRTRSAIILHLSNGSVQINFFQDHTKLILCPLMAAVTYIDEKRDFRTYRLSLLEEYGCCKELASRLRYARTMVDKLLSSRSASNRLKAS
Numbers stand for hits; . = inactive; ? = inconclusive; / = no result given; [ ] = remark or other dose. In the library only some 6% were active in any assay of this set; here they are far more common. The call rests on the fitted dose curve; in most records, active means well fitted curve in the direction sought with a large enough effect; inconclusive means small, poorly fitted or top-dose-only effect, or another doubt; inactive means no such curve, though single readings can be large; an effect the other way counts as inactive or inconclusive.

SMILES	VDR inhibitor	Tau ThT inhib	Tau FP inhib	Tau fluor counter	Sfp PPTase inh	PLK1 PBD inh
COc1ccc(/C=N/NC(=O)c2ccoc2C)cc1CN1CCN(c2ccc(F)cc2)CC1	.	/	/	/	.	.
CC(C)C[C@@H](CC(=O)N[C@@H](CCCN)CC(=O)N[C@@H]1CCNC[C@H]1C(=O)N[C@H](CC(=O)N[C@@H](CCC(=O)O)CC(=O)O)Cc1ccccc1)NC(=O)[C@@H]1CNCC[C@H]1N	.	.	.	.	.	/
Cc1cc(S(=O)(=O)c2ccc(Cl)cc2)nc(S(=O)(=O)c2ccc(Cl)cc2)c1C#N	/	/	/	/	/	2.7µM
c1ccc(-c2nc(-c3ccco3)n3ccccc23)cc1	.	.	.	.	7.1µM	.
C=CCOC(=O)C1=C(C)NC(SCC(=O)Nc2nccs2)=C(C#N)C1c1ccc(Cl)cc1 (centres undefined)	.	.	?	10µM[quencher]	.	.
Cc1ccc(S(=O)(=O)NCC(=O)NCC(=O)NCCc2ccc(Cl)cc2)cc1C	/	/	/	/	/	.
Cc1cc(C)cc(NC(=O)Nc2ccc3c(c2)N(C)C(=O)CS3)c1	.	.	?	11.2µM[quencher]	.	.
CCC(C)NC(=O)c1cc2n(n1)CCCN(Cc1ccc(C)cc1)C2=O (centres undefined)	.	.	.	.	/	/
O=C(NCCO)C(=O)NCC(c1ccc2c(c1)OCO2)N1CCOCC1 (centres undefined)	.	.	.	.	/	/
CCOC(=O)c1c(NC(=O)C2CCCCC2C(=O)O)sc2c1CCCCC2 (centres undefined)	.	?	.	.	.	?
Oc1ccc(C=Nc2ccc(N3CCOCC3)cc2)c(O)c1	.	15.8µM	?	?	.	.
O=C(Nc1ccc2c(c1)OCO2)c1cc(-c2ccc(O)cc2)on1	.	/	/	/	.	.
COC(=O)/C=C(\C)N=Nc1c(O)[nH]c2ccccc12	.	11µM	.	.	.	.
CCOc1ccc(C(CC(=O)O)NS(=O)(=O)c2ccc(C)cc2)cc1OC (centres undefined)	.	.	.	.	.	21µM
OC(c1ccccc1)c1nc(-c2ccccc2)cs1 (centres undefined)	/	/	/	/	/	.
CCOc1cc(NC(=O)c2ccccn2)c(OCC)cc1NC(=O)c1ccccc1	.	.	?	.	.	.
Cn1nnc(NC(=O)c2cccs2)n1	.	.	.	.	.	.
N#C/C(=C\c1cc(O)c(O)c(O)c1)C(N)=O	.	?	.	.	3.55µM	.
CN(O)/C=N/C(=S)Nc1ccc(Cl)cc1Cl	?	.	.	.	?	30µM
CCc1ccc2oc(C(=O)Nc3nc(-c4ccccc4)ns3)c(C)c2c1	.	?	.	.	/	/
CCCc1c(O)nc(SC2CC(=O)N(c3ccc(C)c(Cl)c3)C2=O)[nH]c1=O (centres undefined)	.	/	/	/	/	.
Nc1c(C(=O)Nc2ccc(Cl)c(C(F)(F)F)c2)sc2nc(-c3ccncc3)ccc12	.	?	.	?	/	/
NC(=O)c1cc[n+](CC2=C(C(=O)O)N3C(=O)[C@@H](NC(=O)C(c4ccccc4)S(=O)(=O)[O-])[C@H]3SC2)cc1 (some centres undefined)	.	.	.	.	.	4.7µM
COc1ccc(N2C(=O)C(Cl)=C(N3CCOCC3)C2=O)cc1	28µM	/	/	/	.	.
N#CC1=C(SCC(N)=O)NC2=C(C(=O)c3ccccc32)C1c1ccc(Cl)cc1 (centres undefined)	.	14.1µM	?	?	.	?
SMILES	VDR inhibitor	Tau ThT inhib	Tau FP inhib	Tau fluor counter	Sfp PPTase inh	PLK1 PBD inh
Cc1cccc(CC(=O)NCCc2csc(-c3ccc(C(F)(F)F)cc3)n2)c1	.	.	.	.	/	/
CCC1CN(C(=O)N2CCC(C(=O)N3CCN(c4cc(C)ccc4C)CC3)CC2)c2ccccc2O1 (centres undefined)	.	.	.	?	/	/
O=C1NC(=O)C(=Cc2ccccc2[N+](=O)[O-])S1	?	/	/	/	/	13.4µM
CCOC(=O)[C@]12CCCC=C1N(Cc1ccc3c(c1)OCO3)C(=O)[C@H](CC(=O)NCCC(C)C)C2	/	/	/	/	/	.
COc1ccccc1CN(C)CC(=O)Nc1cccc2ccccc12	.	/	/	/	.	.
COc1ccc(CCN2CC(C(=O)NCCc3cnn(C)c3)CCC2=O)cc1 (centres undefined)	?	/	/	/	.	12µM
CCOc1cc(NC(=O)c2ccccn2)c(OCC)cc1NC(=O)CC(C)C	.	.	.	.	.	21.2µM
Cc1cccc2c1N(CCCOc1ccc(C(C)(C)C)cc1)C(=O)C2=O	40µM	?	.	.	?	?
O=C(C#Cc1ccccc1)c1cccc([N+](=O)[O-])c1	?	?	.	?	.	0.6µM
COc1ncc(-c2ccc(N3C(c4ccsc4)=Cc4ccc(F)cc4C3CC(C)=O)cc2)cn1 (centres undefined)	/	/	/	/	/	.
COCC(=O)Nc1c(C(=O)Nc2ccc3c(c2)OCO3)oc2ccccc12	.	/	/	/	.	30µM
Cc1cccc(NC(=S)N=Nc2c(O)n(CN3CCOCC3)c3ccccc23)c1C	.	?	.	11µM[quencher]	.	.
c1ccc(-c2ccc3ccccc3n2)cc1	.	/	/	/	/	.
NS(=O)(=O)c1ccc(Nc2nc3ccccc3nc2NS(=O)(=O)c2cccc([N+](=O)[O-])c2)cc1	?	11µM	.	?	.	?
CCCCNC(=O)C1(C)CCN1C(=O)c1cc(C)n(C(C)(C)C)n1 (centres undefined)	/	/	/	/	/	.
O=C(Cn1c2ccccc2c(=O)c2ccccc21)N/N=C/c1cc([N+](=O)[O-])ccc1N1CCCCCC1	.	.	.	.	11µM	.
Cc1cc(/C=C2/NC(=O)N(Cc3ccccc3F)C2=O)c(C)n1C	.	?	.	.	.	30µM
CN1CCc2nc3sc(C(=O)Nc4c(F)cccc4F)c(N)c3cc2C1	.	?	.	?	/	/
COc1ccc(C(=O)/C=C/c2ccc(OC)c(Cn3nnc4ccccc43)c2)cc1	.	?	.	.	.	.
CC1CCc2nc(-c3cc4ccc(O)cc4oc3=O)sc2C1 (centres undefined)	.	/	/	/	/	/
Cc1c(O)c(CN2CCCC2)cc2c3c(c(=O)oc12)CCC3	.	13µM	?	.	.	.
